Screening results as filed in PubChem.
Only some compounds are listed: those with a hit (about 17% of all), similar ones and a draw of the others.
DT40 TDP1 CPT = DT40-hTDP1 cell growth loss with CPT. chicken DT40 Tdp1-/-;hTDP1 cells + 20 nM CPT, ATP luminescence, 48 h. Potency, µM (doses to about 46.2 µM), without a hit: at the highest dose activity change, negative = growth inhibition, most hits filed as inhibitors. 420,000 compounds, 12% hits. AID 686979; also: % is scaled to controls: 0 for no effect and ±100 for the full control effect; nearly all actives have a fitted effect of over 55% in size
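Chicken DT40 Tdp1-/- cells complemented with human TDP1, 400 cells/well, exposed to compounds plus 20 nM camptothecin for at least 48 h at 37 C; viability read as ATP content by CellTiter-Glo luminescence.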
ATXN2 expr inh = ATXN2 expression inhibition; HEK-293 ATXN2-luciferase reporter, luminescence, 24 h; AID 1745845; 360,000 compounds, 0.72% hits; Potency, µM (titrated, usually from 57 µM), inactives show at the highest dose activity change, negative = inhibition, actives largely listed as inhibitors; also: % is scaled to controls: 0 for no effect and ±100 for the full control effect; nearly all actives have a fitted effect of over 55% in size
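qHTS (up to 57 uM final) was run with 24 h compound exposure of reporter cells at 37 °C. Each well was multiplexed: SteadyGlo luminescence measured ATXN2-luciferase expression after a fluorogenic Gly-Phe-AFC viability readout (25 uM final).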
HepG2 viability = counter-screen for TGF-b inhibitors: cytotoxicity in HepG2 cells; 410,000 compounds, 0.76% hits; Potency, µM (titrated, usually from 46.1 µM), for inactives: at the highest dose activity change, negative = cytotoxicity, most hits filed as cytotoxic; HepG2 CAGA-GFP viability, ATP luminescence, 18 h
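HepG2 CAGA-GFP cells (1000/well, DMEM with 1% FBS) received compound, then TGF-beta at 500 pg/mL final, and were incubated 18 hours at 37 degrees C. Viability was read by CellTiter-Glo luminescence. Media-only wells were set as complete cell-killing and DMSO as no toxicity.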
TGFb SMAD3 inh = inhibitors of TGF-b signaling; HepG2 CAGA-GFP TGF-b/SMAD3 reporter, GFP fluorescence, 18 h; TGF-beta stimulated, 500 pg/mL final; AID 588855; 410,000 compounds, 1.2% hits; Potency, µM (top dose mostly 46.1 µM), for the others: at the highest dose activity, negative = inhibition, hits mostly inhibitors; also: % is scaled to controls: 0 for no effect and ±100 for the full control effect; nearly all actives have a fitted effect of over 65% in size
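HEPG2 CAGA-GFP, 1000 cells/well; 2 h settle, 37 C; cpd via pin tool; TGF-b 500 pg/mL final; 18 h, 37 C; GFP imaging ex488/em500-530; %Activity normalised to -TGF-b and +DMSO controls; CRC fit, curve class.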
DT40 TDP1 no CPT = qHTS for Inhibitors of human tyrosyl-DNA phosphodiesterase 1 (TDP1): qHTS in cells in absence of CPT; DT40 Tdp1-/- hTDP1 cells, no CPT, ATP luminescence, 48 h; Potency, µM (highest dose often 46.2 µM), for inactives: at the highest dose activity change, negative = growth inhibition, actives largely listed as inhibitors; 420,000 compounds, 15% hits; AID 686978, 2013; also: % is scaled to controls: 0 for no effect and ±100 for the full control effect; nearly all actives have a fitted effect of over 55% in size
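Growth of hTDP1-complemented DT40 Tdp1-knockout cells is measured by ATP luminescence after at least 48 hr compound exposure at 37 °C, with DMSO substituting for the 20 nM CPT used in the parallel screen.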
ATXN viability = viability counter-screen for ATXN expression inhibitors; S2 cells (HEK-293 line with an ATXN2-luciferase reporter) viability, CellTiter-Fluor protease fluorescence, 24 h; Potency, µM (titrated, usually from 56.7 µM), usual class: cytotoxic; 400,000 compounds, 0.49% hits; AID 651635; also: nearly all actives have a fitted effect of over 40% in size
Active calls of the source: *; i = inactive; ? = inconclusive; · = not tested or not shown; ! = a repeat was not active. Calls follow the shape of the dose curve; as a rule, active = well fitted curve in the direction sought with a large enough effect; inconclusive = small, poorly fitted or top-dose-only effect, or another doubt; inactive = no such curve, though single readings can be large; an effect the other way counts as inactive or inconclusive. Potency is read from the fitted curve at half-maximal effect.

SMILES | DT40 TDP1 CPT | ATXN2 expr inh | HepG2 viability | TGFb SMAD3 inh | DT40 TDP1 no CPT | ATXN viability
CS(=O)(=O)Nc1cccc2cccnc12 | 4.6µM* | -8% | -29% | ? | 4.6µM* | i
COC(=O)CNC(c1ccccc1)c1cc(Br)ccc1NC(=O)OCc1ccccc1 (centres undefined) | -19% | 2% | 3% | -17% | ? | i
CCc1nc2ccc(C(=O)NCc3ccc(OC)cc3)cn2c1N(CC)CCOC | 15µM* | 10% | 4% | -18% | ? | i
CC1CCN(S(=O)(=O)c2ccc3nc(N4CCN(c5ccccc5F)CC4)ccc3c2)CC1 | -14% | 4% | 5% | -2% | ? | i
O=C(Nc1ccc(S(=O)(=O)N2CCCCC2c2cccnc2)cc1)c1ccc(F)cc1 (centres undefined) | 23µM* | ? | -47% | ? | 18µM* | ?
NC1=NCC2c3ccccc3Cc3ccccc3N12 (centres undefined) | ? | -14% | · | · | 24µM* | ?
COc1ccc(-c2c(C#N)sc(C(N)=O)c2-c2ccc(OC)cc2)cc1 | ? | · | -26% | ? | 10µM* | i
N#Cc1nc(-c2ccco2)oc1N1CCCC1 | 5% | -14% | -4% | 6% | -1% | i
Cc1cccc(NC(=O)C(=O)NCC2CCCN2S(=O)(=O)c2ccccc2)c1 (centres undefined) | 15µM* | 12% | -16% | 0% | 10µM* | ?
COc1ccccc1N1CCN(c2ncc(C(=O)N3CCN(c4cccc(Cl)c4)CC3)c3ccccc23)CC1 | 2.6µM* | -10% | -7% | 0% | 2.6µM* | i
Cc1ccc(OCC(=O)Nc2ccc(C)c(S(=O)(=O)N3CCCCCC3)c2)c([N+](=O)[O-])n1 | ? | -32% | 3% | 1% | ? | i
CC(=O)Nc1nc(C)c(-c2csc(Nc3ccccn3)n2)s1 | 10µM* | 17% | -23% | ? | 13µM* | ?
CCOC(=O)c1c(S(=O)(=O)N2CCCC(C(=O)Nc3cccc(Cl)c3)C2)c(C)n(C)c1C (centres undefined) | 9.2µM* | 0% | -26% | ? | ? | i
COc1ccc(N2CCN(C(=O)C3CCN(S(=O)(=O)Cc4ccccc4)CC3)CC2)cc1 | -24% | -11% | 0% | 22% | -24% | i
CCc1nc2ccccc2c(C(=O)OCC(=O)Nc2cccc(S(=O)(=O)N3CCOCC3)c2)c1C | 16µM* | ? | -45% | ? | 18µM* | ?
CC1(Oc2cccc(Cl)c2)CCN(Cc2ccc(OC(F)(F)F)cc2)C1 (centres undefined) | -19% | 4% | -33% | -10% | -29% | i
C[C@H](CO)N1C[C@H](C)[C@@H](CN(C)Cc2ccc(C(F)(F)F)cc2)OCc2cnnn2CCCC1=O | 26µM* | -4% | -29% | -10% | ? | i
CCOC(=O)c1ccc(N2CC(O)=C(c3nc4ccccc4c(=O)[nH]3)C2=N)cc1 | ? | 2% | 0% | 26% | 10µM* | i
Cc1ccc(SCC(=O)OC(C)C(=O)NC2CCCCC2C)c(C)c1 (centres undefined) | -9% | · | -8% | -5% | -17% | i
O=C(CC[C@H]1O[C@@H](n2cnc3c(NC(=O)c4ccccc4)ncnc32)[C@H](O)[C@@H]1O)NCc1ccc2c(c1)OCO2 | 10% | 8% | 6% | 3% | 8% | i
O=Cc1cn(CCOc2ccccc2)c2ccccc12 | -22% | · | -62% | ? | ? | ?
COCCn1c(C)cc(O)c(C(c2ccccc2Cl)N2CCCCC2)c1=O (centres undefined) | 0% | · | 10% | 20% | 2% | ·
COc1ccc(CCNC(=O)c2c(O)c3ccccc3[nH]c2=O)cc1OC | 0% | -3% | -2% | -3% | ? | i
COc1ccc(-c2nc3sc(CCNC(=O)C(=O)Nc4ccc(C)c(F)c4)c(C)n3n2)cc1 | 19% | · | 3% | 5% | 1% | ·
COc1ccccc1NS(=O)(=O)c1cc(NC(=O)c2ccc(=O)[nH]c2)ccc1N1CCOCC1 | ? | 6% | -2% | 0% | 16µM* | i
SMILES | DT40 TDP1 CPT | ATXN2 expr inh | HepG2 viability | TGFb SMAD3 inh | DT40 TDP1 no CPT | ATXN viability
CCCOC(=O)CSc1nnc(-c2ccccc2)o1 | · | -9% | -21% | 9% | · | i
COc1cc(NC(=O)COc2ccccc2)c(OC)cc1NC(C)=O | 12% | -6% | 0% | 0% | -27% | i
Cc1nnsc1C(=O)Oc1ccc(C(C)C)cc1 | 28% | -2% | 8% | 3% | 8% | i
COCCn1c2c([n+](Cc3cnccn3)c1C)C(=O)c1ccccc1C2=O | · | 0.054µM* | · | · | · | ·
Cc1ccc(Cl)cc1NC(=O)c1ccc2nc(CCc3ccccc3)oc2c1 | ? | -19% | -33% | ? | ? | i
COCCn1c(C)cc(C(=O)CSc2nnc3ccccn23)c1C | -4% | 7.1µM* | -24% | -1% | -2% | i
O=c1c2c3c(sc2nc(NCCO)n1Cc1ccco1)CCCCC3 | -64% | 36% | -23% | -23% | ? | i
CCCCc1c(-c2cccc(OC)c2)ncn1CCc1ccccc1OC | 15µM* | 22µM* | · | · | 18µM* | ·
Nc1nsc2ccccc12 | 3.3µM* | -28% | -79% | ? | 2.2µM* | i
Cc1cc(=O)oc2cc(OC(C)C(=O)NCc3ccccn3)ccc12 (centres undefined) | -13% | -11% | 0% | 6% | 8% | i
c1ccc(CN(Cc2ccccc2)Cc2nnc(-c3cc4ccccc4[nH]3)s2)cc1 | · | 10% | 4% | 0% | · | i
